Among the data in PubChem BioAssay (EPA / NIEHS) are outcome and AC50 values, retold here.

Inconclusive results are not listed. Active and inactive are the calls of the source. Rule for the calls, unless noted: active = hit-call score of the fitted dose curve at least 0.9, where 1 is the maximum; inactive = score below 0.9.

Read-out in experiment [1]: Collagen I, COL1A1 (gene 1277)
Nature of the experiment: BSK_MyoF_CollagenI: BioMAP Diversity Plus: MyoF Assay for Collagen I Biomarker Activity (AID 2284238). The following applies: primary human lung fibroblasts. In a few lines: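 Primary human lung fibroblasts (MyoF system) treated 24 h; Collagen I quantified by ELISA and fitted in positive direction against DMSO. Parallel SRB total-protein staining assessed overt cytotoxicity.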

The nature of experiment [2]: CCTE_Mundy_HCI_hNP1_Casp3_7: CCTE's Caspase-Glo 3/7 Assay in human neuroprogenitor cells for Apoptosis, Mundy Lab (AID 2284240). The method in brief: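 Apoptosis is scored by activated caspase-3/7 luminescence in WA09-derived neural progenitor cells, measured 26.5 h after chemical dosing. Values represent gain of signal relative to DMSO vehicle.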
Experiment [3] in a line: CCTE_Mundy_HCI_hNP1_CellTiter: CCTE's Cell Titer-Glo 2 Assay in human neuroprogenitor cells for Viability, Mundy Lab (AID 2284241; active = hit-call score of the fitted dose curve at least 0.9, where 1 is the maximum). In a few lines: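 Human neural progenitor cells (hNP1, WA09-derived) were plated on poly-L-ornithine/laminin and grown 40 to 44 hours at 37 °C, 5% CO2 before chemical addition. Twenty-four hours later, ATP was measured by CellTiter-Glo luminescence; loss of signal versus DMSO indicates reduced viability.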
On the technique in general: Cellular ATP, detected with luciferase, serves as a proxy for viable cell number.

Read-out in experiment [4]: Interleukin 17F (IL17F), IL17F (gene 112744)
Nature of the experiment: BSK_BT_xIL17F: BioMAP Diversity Plus: BT Assay for Interleukin 17F (IL17F) Biomarker Activity (AID 2284243). The following applies: primary human B cells with PBMC. The method in brief:
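Human PBMC co-cultured with B cells, compound exposure 24 h; secreted IL-17F quantified by Luminex xMAP, referenced to DMSO control. PBMC viability measured in parallel by Alamar Blue reduction.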

Read-out in experiment [5]: Actin alpha 1 (ACTA1), ACTA1 (gene 58)
In words: BSK_MyoF_ACTA1: BioMAP Diversity Plus: MyoF Assay for Actin alpha 1 (ACTA1) Biomarker Activity (AID 2284244). The following applies: primary human lung fibroblasts. The method in brief: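 MyoF fibroblast system (human lung); a-SMA quantified via ELISA at 24 h; DMSO-normalised, gain-of-signal endpoint.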

Read-out in experiment [6]: Interleukin 2 (IL2), IL2 (gene 3558)
Nature of the experiment: BSK_BT_xIL2: BioMAP Diversity Plus: BT Assay for Interleukin 2 (IL2) Biomarker Activity (AID 2284245). The following applies: primary human B cells with PBMC. In a few lines: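 Co-cultures of primary human B cells and PBMC are treated with chemical and sampled at 24 h. IL-2 secretion is quantified by Luminex xMAP, with DMSO-treated wells as baseline.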

Read-out in experiment [7]: Collagen IV, COL4A1 (gene 1282)
Nature of the experiment: BSK_MyoF_CollagenIV: BioMAP Diversity Plus: MyoF Assay for Collagen IV Biomarker Activity (AID 2284247). The following applies: primary human lung fibroblasts. The method in brief:
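Lung fibroblasts (human primary) treated with chemicals were assayed after 24 h for Collagen IV using an ELISA, with DMSO serving as negative control and baseline for a positive-direction fit.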

Read-out in experiment [8]: Monokine induced gamma interferon (MIG), CXCL9 (gene 4283)
In words: BSK_KF3CT_MIG: BioMAP Diversity Plus: KF3CT Assay for Monokine induced gamma interferon (MIG) Biomarker Activity (AID 2284248). The following applies: primary human keratinocytes with fibroblasts. The method in brief:
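Human keratinocyte–foreskin fibroblast co-culture; MIG measured by ELISA 24 h after chemical dosing, fitted upward versus DMSO. Cytotoxicity was assessed in parallel cultures by SRB total-protein staining read at 560 nm.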

Read-out in experiment [9]: Vascular cell adhesion molecule 1 (VCAM1), VCAM1 (gene 7412)
In words: BSK_BF4T_VCAM1: BioMAP Diversity Plus: BF4T Assay for Vascular cell adhesion molecule 1 (VCAM1) Biomarker Activity (AID 2284249). The following applies: primary human bronchial epithelial cells with fibroblasts. In a few lines:
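Cell-surface VCAM-1 quantified by ELISA after 24 h chemical exposure of human bronchial epithelial/dermal fibroblast co-cultures, with SRB staining in parallel wells for cytotoxicity; DMSO baseline, positive-direction fitting.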

Read-out in experiment [10]: Collagen I, COL1A1 (gene 1277)
Nature of the experiment: BSK_hDFCGF_CollagenI: BioMAP Diversity Plus: hDFCGF Assay for Collagen I Biomarker Activity (AID 2284250). The following applies: primary human foreskin fibroblasts. In a few lines: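 Readout: Collagen I by ELISA after 24 h compound treatment of primary human foreskin fibroblasts. Endpoint analysed for increases relative to DMSO; total protein by SRB in parallel wells flagged cytotoxicity.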

Read-out in experiment [11]: Interferon-inducible T-cell alpha chemoattractant (ITAC), CXCL11 (gene 6373)
In words: BSK_hDFCGF_ITAC: BioMAP Diversity Plus: hDFCGF Assay for Interferon-inducible T-cell alpha chemoattractant (ITAC) Biomarker Activity (AID 2284251). The following applies: primary human foreskin fibroblasts. The method in brief:
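I-TAC levels were read by ELISA on human dermal foreskin fibroblast primary cultures 24 h after dosing, analysed against DMSO in the positive direction. Cytotoxicity was assessed alongside by sulforhodamine B total-protein staining.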

Read-out in experiment [12]: Plasminogen activator inhibitor-1 (PAI1), SERPINE1 (gene 5054)
In words: BSK_KF3CT_PAI1: BioMAP Diversity Plus: KF3CT Assay for Plasminogen activator inhibitor-1 (PAI1) Biomarker Activity (AID 2284252). The following applies: primary human keratinocytes with fibroblasts. In a few lines: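 In this co-culture of primary human keratinocytes and foreskin fibroblasts, PAI-1 was measured by ELISA at 24 h and fitted upward from DMSO.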

Read-out in experiment [13]: Monocyte Chemoattractant Protein-1 (MCP1), CCL2 (gene 6347)
In words: BSK_IMphg_MCP1: BioMAP Diversity Plus: IMphg Assay for Monocyte Chemoattractant Protein-1 (MCP1) Biomarker Activity (AID 2284253). The following applies: primary human endothelial cells with macrophages. The method in brief:
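ELISA readout of MCP-1 at 24 hours in IMphg co-cultures of venular endothelial cells and macrophages, normalised to DMSO; parallel cultures stained with sulforhodamine B for overt cytotoxicity.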

Read-out in experiment [14]: Interleukin-8 (IL8), CXCL8 (gene 3576)
Nature of the experiment: BSK_KF3CT_IL8: BioMAP Diversity Plus: KF3CT Assay for Interleukin-8 (IL8) Biomarker Activity (AID 2284254). The following applies: primary human keratinocytes with fibroblasts. In a few lines:
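Human keratinocyte/foreskin fibroblast co-culture dosed 24 h; IL-8 measured by ELISA relative to DMSO. Parallel cultures stained with SRB for total protein to flag cytotoxicity.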

Read-out in experiment [15]: Plasminogen activator inhibitor-1 (PAI1), SERPINE1 (gene 5054)
Nature of the experiment: BSK_MyoF_PAI1: BioMAP Diversity Plus: MyoF Assay for Plasminogen activator inhibitor-1 (PAI1) Biomarker Activity (AID 2284256).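 For outcome: PAI-1 read 24 h after compound addition.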 The following applies: primary human lung fibroblasts. The method in brief: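 Primary human lung fibroblasts treated with chemical for 24 h; PAI-1 levels quantified by ELISA relative to DMSO. Cytotoxicity was assessed in parallel cultures by SRB total-protein staining (0.1% SRB after 10% TCA fixation, 560 nm).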

Read-out in the next experiment: CD69, CD69 (gene 969)
Nature of the experiment: BSK_IMphg_CD69: BioMAP Diversity Plus: IMphg Assay for CD69 Biomarker Activity (AID 2284257). The following applies: primary human endothelial cells with macrophages. In a few lines: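 Readout is ELISA for CD69 in primary human venular endothelial cell/macrophage co-culture, taken at 24 h post-dosing. SRB staining of parallel cultures gauged overt cytotoxicity; signal increase versus DMSO defined activity.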

Read-out in experiment [16]: Eotaxin 3, CCL26 (gene 10344)
Nature of the experiment: BSK_BF4T_Eotaxin3: BioMAP Diversity Plus: BF4T Assay for Eotaxin 3 Biomarker Activity (AID 2284258). The following applies: primary human bronchial epithelial cells with fibroblasts. In a few lines:
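ELISA measurement of Eotaxin-3 after 24 h chemical exposure in a bronchial epithelial/dermal fibroblast co-culture, with DMSO as baseline. Parallel SRB staining (0.1% SRB after 10% TCA fixation, 560 nm) flagged overt cytotoxicity.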

Read-out in experiment [17]: Monocyte Chemoattractant Protein-1 (MCP1), CCL2 (gene 6347)
In words: BSK_BF4T_MCP1: BioMAP Diversity Plus: BF4T Assay for Monocyte Chemoattractant Protein-1 (MCP1) Biomarker Activity (AID 2284259). The following applies: primary human bronchial epithelial cells with fibroblasts. In a few lines: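 MCP-1 ELISA readout taken 24 h after dosing in the BF4T system (bronchial epithelial cells plus dermal fibroblasts). Parallel SRB total-protein staining flagged cytotoxicity; DMSO served as baseline, positive fitting direction.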

For the compound `O=C(O)C(F)(F)OC(F)(F)C(F)(F)OC(F)(F)F`, the result in experiment [1], in experiment [2], in experiment [3], in experiment [4], in experiment [5] and in experiment [6] was inactive. Also, the outcome in experiment [7], in experiment [8], in experiment [9], in [10], in [11] and in experiment [12] was inactive. The outcome in experiment [13] is “inactive”; in experiment [14], “inactive”; in [15], “inactive”; with CD69, CD69 (gene 969), “inactive”; in experiment [16] it was “inactive”; in [17] it was “inactive”.
For the compound `c1ccc2c(c1)sc1ccccc12`, the outcome in experiment [1], in experiment [4], in experiment [5], in [6], in experiment [7] and in experiment [15] was inactive.
Turning to `COP(=O)(O)OC`, the result in experiment [1], in [4], in experiment [5], in [6], in experiment [7] and in [15] was inactive.
With `N#Cc1cc([N+](=O)[O-])ccc1N`, the outcome in experiment [1], in [4], in experiment [5], in [6], in experiment [7] and in [15] was inactive.
Regarding `CCOP(=S)(OCC)SCS(=O)(=O)CC`, the outcome in [1], in [4], in experiment [5], in [6], in experiment [7] and in [15] was inactive.
`CCOP(=S)(OCC)SCSc1ccc(Cl)cc1`: the result in experiment [1], in experiment [4] and in [6] was inactive. Also, the AC50 (usually the midpoint of the concentration-response curve, whichever way the signal moves) was 3.97 µM (active) in experiment [5], 0.0408 µM (active) in [7] and 3.97 µM (active) in experiment [15].
`O=S1(=O)OCC2C(CO1)C1(Cl)C(Cl)=C(Cl)C2(Cl)C1(Cl)Cl` (stereo not given): the outcome in experiment [1], in experiment [5], in experiment [7] and in [15] was inactive. In addition, the figures for the half-maximal activity concentration (AC50) in experiment [4] and in [6] were 28.3 µM (active) and 20 µM (active), respectively.
In the case of `CC(Cl)CN(C)C` (stereo not given), the outcome in experiment [1], in [4], in experiment [5], in [6] and in [7] was inactive. Moreover, the AC50 in experiment [15] was 0.016 µM (active).
Regarding `COP(N)(=S)OC`, the result in experiment [1], in experiment [4], in experiment [5], in experiment [6], in experiment [7] and in experiment [15] was inactive.
For the compound `Cc1ccc2c(c1N)C(=O)c1ccccc1C2=O`, the result in [1], in experiment [5], in experiment [6], in experiment [7] and in experiment [15] was inactive. Moreover, the half-maximal activity concentration (AC50) in experiment [4] was 20 µM (active).
As to `CCCCOCCOP(=O)(OCCOCCCC)OCCOCCCC`, the outcome in [1], in experiment [4], in experiment [5], in experiment [6] and in [7] was inactive. Further, the AC50 in experiment [15] was 0.0918 µM (active).
As to `COP(=O)(CCC(=O)NCO)OC`, the result in [8], in experiment [10], in [11], in experiment [12] and in experiment [14] was inactive.
As for `ClC(Cl)=C(c1ccc(Cl)cc1)c1ccccc1Cl`, the AC50 in experiment [1] is 4.93 µM (active); in experiment [4], 32.2 µM (active); in experiment [5] it was 5.45 µM (active); in experiment [6], 31.4 µM (active); in [7] it was 9.38 µM (active); in experiment [15], 9.39 µM (active).
As to `N#Cc1c(-c2ccc(Cl)cc2)[nH]c(C(F)(F)F)c1Br`, the AC50 is 0.899 µM (active) in experiment [1]; 1.63 µM (active) in experiment [4]; 0.329 µM (active) in [5]; 10.1 µM (active) in [6]; 20 µM (active) in experiment [15]. Further, the result in experiment [7] was inactive.
